Bioassay records (PubChem BioAssay)
TDP1 cell noCPT: qHTS for Inhibitors of human tyrosyl-DNA phosphodiesterase 1 (TDP1): qHTS in cells in absence of CPT; DT40 Tdp1-/- hTDP1 cells, no CPT, ATP luminescence, 48 h; Potency, µM (highest dose often 46.2 µM), for the others: at the top dose activity change, negative = growth inhibition, actives largely listed as inhibitors; hit rate 15% among 420,000; also: nearly all actives have a fitted effect of over 55% in size
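Readout: luminescence from CellTiter-Glo after 30 min in the dark at RT. Cells: DT40 Tdp1-/- with stable hTDP1, 400/well. Exposure: compounds alone, ≥48 hr, 37 °C.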
KB-3-1 tox: KB-3-1 parental cell cytotoxicity. KB-3-1 viability, CellTiter-Glo ATP luminescence, 72 h. Potency, µM (highest dose often 46.1 µM), usual class: cytotoxic. hit rate 1.4% among 400,000. AID 1347075; also: nearly all actives have a fitted effect of over 60% in size
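Parental KB-3-1 adenocarcinoma cells in phenol-red-free DMEM with 10% FBS were pin-treated with compounds at several concentrations, incubated 72 h at 37 °C, and viability read by CellTiter-Glo luminescence; concentration-effect curves were fitted after normalization.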
HT1080NT lethal: kills 2HG-producing HT-1080-NT fibrosarcoma cells. HT-1080-NT fibrosarcoma viability, CellTiter-Glo ATP luminescence, 48 h. AID 686970. Potency, µM (doses to about 46.1 µM), without a hit: at the highest dose activity, negative = less viability, usual class: cytotoxic. hit rate 1.6% among 360,000;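 also: NT is the 2HG producing partner of a matched IDH1 knockdown line; 0% = DMSO-treated cells and -100% = media-only wells without cells; nearly all actives have a fitted effect of over 55% in size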
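Luminescent CellTiter-Glo readout after 48 hours of compound exposure at 37 degrees C defined viability of HT-1080-NT cells. Activity was normalized to DMSO wells and cell-free media wells; concentration-response curves were fitted and assigned curve classes.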
TDP1 cell CPT: DT40-hTDP1 cell growth loss with CPT. Potency, µM (titrated, usually from 46.2 µM), for the others: top-dose activity change, negative = growth inhibition, hits mostly inhibitors. hit rate 12% among 420,000. AID 686979. chicken DT40 Tdp1-/-;hTDP1 cells + 20 nM CPT, ATP luminescence, 48 h; also: nearly all actives have a fitted effect of over 55% in size
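Cell growth measured by CellTiter-Glo luminescence after a minimum 48 h, 37 C compound exposure with 20 nM CPT in Tdp1-knockout DT40 cells stably expressing hTDP1, seeded 400/well; qHTS titration format.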
HT1080 IDH1KD tx: kills HT-1080 cells with IDH1 knockdown. HT-1080 IDH1 knockdown viability, ATP luminescence, 48 h. Potency, µM (titrated, usually from 46.1 µM), for the others: top-dose activity, negative = toxicity, hits mostly cytotoxic. hit rate 2% among 360,000. AID 686971;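 also: 0% = DMSO wells and -100% = cell-free medium wells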
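Viability of IDH1-knockdown HT-1080 fibrosarcoma cells was assessed by CellTiter-Glo after 48 h at 37 °C with titrated compound; concentration-effect curves were classified by fit quality and response size.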
KB-V1 MDR tox: KB-V1 MDR subline cytotoxicity; hit rate 3.4% among 400,000; Potency, µM (top dose mostly 46.1 µM), usual class: cytotoxic; AID 1347076; KB-V1 MDR cells viability, CellTiter-Glo, 72 h; also: nearly all actives have a fitted effect of over 60% in size
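Following 72 h at 37 degrees C with compound, KB-V1 cell viability was read by CellTiter-Glo luminescence, medium being phenol-red-free DMEM plus 10% FBS; concentration-response parameters came from normalized, curve-fitted qHTS data.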
Starred values were filed as active, the others as inactive; i = inactive; ? = inconclusive; nt = no result given; [ ] = another dose, or the depositor's remark. Hits are enriched below; roughly 19% of the tested compounds scored in any of these assays. Calls follow the shape of the dose curve; as a rule, active = well fitted curve in the direction sought with a large enough effect; inconclusive = small, poorly fitted or top-dose-only effect, or another doubt; inactive = no such curve, though single readings can be large; an effect the other way counts as inactive or inconclusive. Unless noted, % is scaled to controls: 0 for no effect and ±100 for the full control effect; potency is read from the fitted curve at half-maximal effect.

SMILES	TDP1 cell noCPT	KB-3-1 tox	HT1080NT lethal	TDP1 cell CPT	HT1080 IDH1KD tx	KB-V1 MDR tox
Cc1cc(C(=O)Nc2cccc(-c3nc(CNC(=O)c4ccc[n+]([O-])c4)c(C)o3)c2)c(C)o1	?	nt	nt	-8%[9.04 µM]	nt	nt
CN(c1ccccc1)S(=O)(=O)c1cccc(NC(=O)CSc2nncs2)c1	8.2µM*	?	-7%	7.3µM*	-10%	4.1µM*
COc1ccc(NC(=O)c2oc3ccccc3c2NC(=O)C(C)(C)C)cc1	?	i	-1%	?	?	9.2µM*
CCOc1ccc(S(=O)(=O)NCCC(=O)N2CCN(c3ccc(OC)cc3)CC2)cc1	21µM*	i	-3%	?	-2%	i
Cc1c(N(C(=O)c2ccccn2)C2(C(=O)NC3CCCCC3)CCCCC2)c(=O)n(-c2ccccc2)n1C	0%	i	10%	12%	8%	i
CSc1ccccc1NC(=O)C(C)N(C)CC(=O)N1CCN(Cc2ccccc2)CC1 (centres undefined)	21µM*	i	1%	?	9%	i
Cc1ccc(-c2cc(C(=O)N3CCN(C(=O)c4ccco4)CC3)[nH]n2)cc1C	-26%	i	-2%	?	1%	i
COc1ccc(C(=O)NCCCC2CCCC2)cc1OC1CCN(C(C)C)CC1	16µM*	i	?	16µM*	?	i
Cc1ccc(O)c(CP(=O)(c2ccccc2)c2ccccc2)c1	?	i	3%	?	4%	?
CCOC(=O)C1C(=O)NC(SCC(N)=O)=C(C#N)C1c1ccccc1OCC (centres undefined)	-5%	i	4%	-5%	2%	i
COc1ccc(S(=O)(=O)N2CCOCC2)cc1NC(=O)CN(C)Cc1c(F)cccc1Cl	21µM*	i	-10%	?	-8%	?
CC(=O)N(c1ccccc1)C(C(=O)c1ccccc1)c1ccccc1 (centres undefined)	?	i	0%	?	-11%	i
COC1=CC(=O)C=C(OC)C1=O	0.82µM*	?	18µM*	0.65µM*	?	i
Cc1cc(C)c(NC(=O)CCS(=O)(=O)c2cc3c(cc2Cl)NC(=O)CO3)c(C)c1	nt	i	nt	nt	nt	i
COc1cc(-c2nnc(SCc3cc(=O)oc4cc(C)ccc34)o2)cc(OC)c1OC	29µM*	i	-8%	?	2%	i
Cc1cc(C(=O)N/N=C/c2ccc[nH]2)n[nH]1	-13%	i	26%	-5%	-1%	i
CCOc1ccc(S(=O)(=O)N2CCCC(C(=O)NCc3ccccn3)C2)cc1Cl (centres undefined)	16µM*	i	-1%	?	-17%	?
CC1(C)Cc2cccc(OCC(=O)Nc3ccccc3C(F)(F)F)c2O1	-1%	i	1%	-22%	-2%	i
CCOc1cccc2cc(S(=O)(=O)c3ccccc3F)c(=O)oc12	1%	i	nt	11%	nt	i
O=C(Nc1ccccc1)Nc1ccc(-n2ccc(C(F)(F)F)n2)cc1	18µM*	i	1%	?	-22%	i
COC1=CC(=O)c2ccccc2C1=O	4.1µM*	16µM*	12µM*	3.7µM*	5.2µM*	?
O=C(Nc1cccc(S(=O)(=O)N2CCCCC2)c1)c1ccc2ccccc2n1	21µM*	i	4%	29µM*	2%	i
CCn1c(SCC(=O)Nc2cccc(NC(C)=O)c2)nnc1C(C)C	-5%	i	11%	-4%	11%	i
NCc1nc2cccnc2n1Cc1ccccc1Cl	-1%	i	nt	-2%	nt	i
O=C(c1ccc(N2CCCCC2)c([N+](=O)[O-])c1)N1CCOCC1	-13%	i	27%	2%	18%	?
SMILES	TDP1 cell noCPT	KB-3-1 tox	HT1080NT lethal	TDP1 cell CPT	HT1080 IDH1KD tx	KB-V1 MDR tox
COC(=O)c1ccc2nc(-c3cccc(Cl)c3)c(Cc3ccccc3OC)n2c1	23µM*	i	-26%	16µM*	-29%	?
CCN(CC(=O)NCc1cccs1)C(=O)COc1ccc(C(C)=O)cc1	10%	i	3%	1%	2%	i
CCCCn1c(=O)c2oc3ccccc3c2n(Cc2cccc(C)c2)c1=O	?	nt	nt	-14%	nt	nt
COc1ccc(NC(=O)c2cc3ccc(O)cc3o/c2=N\O)cc1	?	?	?	4.1µM*	?	i
Cc1sc(NC(=O)CN(Cc2ccc(F)cc2)C(=O)C(C)C)c(C(N)=O)c1C	2.3µM*	i	?	3.7µM*	0%	?
c1ccc(N2CCN(Cc3cccn3-c3nnc(N4CCN(C5CCCCC5)CC4)s3)CC2)cc1	-5%	i	nt	-6%	nt	?
COCc1ccc(C(=O)N2CCCC(CCC(=O)NCc3ccccc3F)C2)o1 (centres undefined)	2.9µM*	?	15µM*	3.7µM*	?	?
Cc1cccc(C)c1NC(=O)c1nc(SC(C)C)ncc1Cl	?	i	nt	18µM*	nt	i
Cc1cc(C)c2oc(-c3cccc(NC(=O)c4ccc(Br)o4)c3)nc2c1	?	i	nt	?	nt	i
COC(=O)[C@]12CCCCC=C1N(Cc1ccc3c(c1)OCO3)C(=O)[C@H](CC(=O)N1CCCC1)C2	?	i	-8%	?	-11%	?
COc1cccc(CN(C)C(=O)c2cc(S(=O)(=O)N3CCCC3)ccc2C)c1OC	?	i	5%	?	0%	i
CC(C)[C@H](CN1CCC[C@H]1CN1C(N)=NC[C@@H]1Cc1ccccc1)N1C[C@@H](Cc2ccccc2)N(CCc2ccc(Cl)c(Cl)c2)C1=N	?	i	-3%	9.2µM*	1%	i
CCN(c1ccccc1)S(=O)(=O)c1ccc(C(=O)Nc2ccccn2)cc1	?	?	-3%	21µM*	1%	?
O=[N+]([O-])c1cccc(-c2cc(-c3cc(Br)ccc3O)[nH]n2)c1	21µM*	21µM*	?	?	?	21µM*
CC(C)C(NS(=O)(=O)c1cccc2nsnc12)C(=O)N1CCc2ccccc2C1 (centres undefined)	-12%	i	1%	-16%	0%	18µM*
CCNC(=O)C1(C)CCCN1C(=O)c1ccc(-c2ccccc2)cc1 (centres undefined)	?	i	?	?	21%	i
O=C(CCn1cnc2onc(-c3ccc(F)cc3)c2c1=O)N1CCN(c2cccc(Cl)c2)CC1	16µM*	i	nt	16µM*	nt	i
CC(C)(C)OC(=O)N1CCC(NC(=O)c2nc[nH]c2C(=O)NCc2ccccc2)CC1	23µM*	i	-4%	?	-9%	i
